Several values for one entry are separate records, joined by “and”; a condition that tells them apart may be missing. Equal entries are not always repeated. Results filed as inconclusive are left out. Some compounds were tested as several samples or in several runs, with calls that do not always agree. Activity calls are given as the source filed them. The call rests on the fitted dose curve; in most records, active means well fitted inhibition curve with a large enough effect; inconclusive means small, poorly fitted or top-dose-only effect; inactive means flat fitted curve, though single readings scatter.
Assay: P-glycoprotein substrates identified in KB-8-5-11 adenocarcinoma cell line, qHTS therapeutic library screen (AID 1346987); further: nearly all actives have a fitted effect of over 65% in size
Settings: KB-8-5-11 (P-gp overexpressing) viability, CellTiter-Glo, 72 h; series mostly up to 44.5 µM; activity change, negative = cytotoxicity: at the top concentration
Summary of the method: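 Luminescence from CellTiter-Glo, read 5 min after addition, quantified survival of KB-8-5-11 (P-gp-overexpressing) cells exposed to compounds for 72 h. AC50 was derived from concentration-response curves.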
On the % scale 0 is the no-effect control and ±100 the full control effect; potency means the concentration at half of the fitted maximal effect.

Compound	Potency	outcome	activity change, negative = cytotoxicity
C[C@@H](O[C@H]1OCCN(Cc2n[nH]c(=O)[nH]2)[C@@H]1c1ccc(F)cc1)c1cc(C(F)(F)F)cc(C(F)(F)F)c1	20.9 µM (active)		
COc1cc(Cl)cn2c(-c3cccc(NC4CNC4)n3)cnc12		inactive	
COc1ccc(C=CC(=O)Nc2ccccc2C(=O)O)cc1OC			-7.87% (inactive)
CCNC(=O)c1noc(-c2cc(C(C)C)c(O)cc2O)c1-c1ccc(CN2CCOCC2)cc1	0.0731 µM (active)		
C=C1c2cccc(O)c2C(O)=C2C(=O)[C@@]3(O)C(O)=C(C(N)=O)C(=O)[C@@H](N(C)C)[C@@H]3[C@@H](O)[C@H]12			-0.713% (inactive)
CCOC(=O)N1c2ccc(C(F)(F)F)cc2[C@@H](N(Cc2cc(C(F)(F)F)cc(C(F)(F)F)c2)C(=O)OC)C[C@H]1CC		inactive	
c1ccc(-c2oc3ncnc(NC[C@@H]4CCCO4)c3c2-c2ccccc2)cc1	20.9 µM (active) and 20.6 µM (active)		
CC(C)=CCCC(C)=CCCC(C)=CCCC(C)=CCCC(C)=CCCC(C)=CCCC(C)=CCCC(C)=CCCC(C)=CCO		inactive	
CC1=C[C@@H]2[C@@H]([C@@H](O)C[C@@]3(C)[C@H]2C[C@@H](C)[C@]3(O)C(=O)CO)[C@@]2(C)Cc3cnn(-c4ccccc4)c3C=C12	16.4 µM (active)		
CO[C@H]1C=CO[C@@]2(C)Oc3c(C)c(O)c4c(O)c(c(C=NN5CCN(C)CC5)c(O)c4c3C2=O)NC(=O)C(C)=CC=C[C@H](C)[C@H](O)[C@@H](C)[C@@H](O)[C@@H](C)[C@H](OC(C)=O)[C@H]1C			0.164% [at 9.29 µM] (inactive)
CN(C)CCOc1ccc(-c2nc(-c3ccc4c(c3)CCC4=NO)c(-c3ccncc3)[nH]2)cc1		inactive	
O=C(O)C1=CO[C@@H](O[C@@H]2O[C@H](CO)[C@H](O)[C@H](O)[C@H]2O)[C@@H]2C(CO)=CC[C@H]12		inactive	
CN(CC=CC#CC(C)(C)C)Cc1cccc2ccccc12		inactive	
O=C(c1ccc(F)c(F)c1Nc1ccc(I)cc1F)N1CC(O)([C@H]2CCCCN2)C1	20.9 µM (active)		
CN(C)N=Nc1nc[nH]c1C(N)=O	1.87 µM (active)		
CO[C@H]1/C=C\O[C@@]2(C)Oc3c(C)c(O)c4c(O)c(c5c(nc6cc(C)ccn65)c4c3C2=O)NC(=O)C(C)=CC=C[C@H](C)[C@H](O)[C@@H](C)[C@@H](O)[C@@H](C)[C@H](OC(C)=O)[C@H]1C			5.78% (inactive)

Compound	Potency	outcome	activity change, negative = cytotoxicity
COc1cc2ncn(-c3cc(OCc4ccccc4S(C)(=O)=O)c(C#N)s3)c2cc1OC			-12.8% (inactive)
CN1CCC(COc2cnc(-c3cccc(Cn4nc(-c5cccc(C#N)c5)ccc4=O)c3)nc2)CC1	inactive and 16.4 µM (active)		
CC[C@H](C)C(=O)O[C@H]1C[C@H](O)C=C2C=C[C@H](C)[C@H](CC[C@@H](O)C[C@@H](O)CC(=O)O)[C@H]21	inactive		
C[C@@H](N)c1ccc(C(=O)Nc2ccnc3[nH]ccc23)cc1	inactive		
CC(C)N(CCCNC(=O)Nc1ccc(C(C)(C)C)cc1)C[C@H]1O[C@@H](n2cc(Br)c3c(N)ncnc32)[C@H](O)[C@H]1O			-12.1% (inactive)
CN(C)CCOc1cc(-c2cn[nH]c2)ccc1NC(=O)C1COc2ccccc2O1 (stereo unspecified)			-15.8% (inactive)
COc1cc2nccc(Oc3ccc(NC(=O)Nc4cc(C)on4)c(Cl)c3)c2cc1OC	11.8 µM (active) and 13 µM (active)		
CCCCCCOC(=O)N=C(N)c1ccc(NCc2nc3cc(C(=O)N(CCC(=O)OCC)c4ccccn4)ccc3n2C)cc1			8.81% (inactive)
CON(C)C(=O)N1N=C(c2cc(F)ccc2F)S[C@]1(CCCN)c1ccccc1	0.0148 µM (active)		
CC(C)C[C@@H](C(=O)N[C@H](C(=O)OC1CCCC1)c1ccccc1)[C@H](O)C(=O)NO	20.9 µM (active)		
COc1ccc(CCC(=O)Nc2nc3ccc(Cl)cc3s2)cc1OC	inactive		
OCCn1cc(-c2ccc3c(c2)CCC3=NO)c(-c2ccncc2)n1			-16% (inactive)
Cc1c(-c2cccc3c(CCCOc4cccc5ccccc45)c(C(=O)O)n(Cc4cccnc4)c23)c(COc2ccc(N3CCN([S+](=O)([O-])N(C)C)CC3)cc2)nn1C			-1.34% (inactive)
N#CC(c1ccnc(NCCc2cccnc2)n1)c1nc2ccccc2s1 (stereo unspecified)		inactive	
Cc1ccc(C(=O)N(CCCN)[C@@H](c2nc3cc(Cl)ccc3c(=O)n2Cc2ccccc2)C(C)C)cc1	0.118 µM (active)		
